Source: PubChem BioAssay
This is one part of a sample in which hits are shown more often than they occur.
Pf Dd2 inh – Plasmodium falciparum Dd2 growth inhibition | P. falciparum Dd2 growth, SYBR Green, 72 h | AID 1347417 | Potency, µM (highest dose often 28.9 µM), most hits filed as inhibitors | 120,000 compounds, 4.3% hits; active = well fitted inhibition curve with a large enough effect; also: nearly all actives have a fitted effect of over 65% in size
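Infected erythrocytes (Dd2, 0.3% parasitemia, 2.5% hematocrit final) are added to compound in RPMI-1640/Albumax II medium, grown 72 h at 37C in low oxygen, then lysed with saponin/Triton-X containing SYBR Green and read by fluorescence.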
Of the large screens only hits and unclear results are named; the others gave an inactive call; ! = a repeat was not active.

N#Cc1ccc(C(=O)Nc2ccc3c(N4CCCCC4)ncnc3c2)cc1	Pf Dd2 inh 8.91µM
CCCC(O)c1nc2ccccc2n1CCCOc1ccc(Cl)cc1 (centres undefined)	Pf Dd2 inh 5µM
COc1ccc(Cl)cc1NC(=O)c1cc2ccc3ccc(C)[nH]c3c2n1	Pf Dd2 inh 11.2µM
CCOc1ccc(CN2C(=O)c3ccccc3Sc3ccc(C(=O)NC)cc32)cc1	none
O=C(C1CCc2nnc(C3CCN([S+](=O)([O-])c4ccccc4)CC3)n21)N1CCN(c2ncccn2)CC1 (centres undefined)	none
CC(C)(C)OC(=O)N1CCC(c2c(C(=O)N3CCN(C(=O)c4ccco4)CC3)cnn2-c2cccc(Cl)c2)CC1	Pf Dd2 inh 10µM
CC(C(=O)NCc1ccccc1)N1C(=O)COc2ccc(C(=O)COc3ccc(Cl)cc3)cc21 (centres undefined)	none
Cc1cnn(CCC(=O)NC2CCc3nnc(C)n3CC2)c1 (centres undefined)	none
Cc1ccc(CN2CCCC(CNC(=O)NC(C)C)C2)cc1C (centres undefined)	none
CN1c2cc(C(=O)NCc3ccccc3)ccc2C(=O)N2CCCCC21 (centres undefined)	none
COc1ccc(-c2nc(C)nc3c2CCN(CCC(C)C)CC3)cc1	none
O=C([C@H]1C[C@H](Oc2cccnc2)CN1C(=O)c1ccccc1)N1CCOCC1	none
O=C(Cn1nc2c(cc1=O)CCCC2)N1CCN(c2ccc(Cl)cc2)CC1	none
CCCCn1cc(S(=O)(=O)c2cccc(C)c2)c(=O)c2cc(F)c(N3CCOCC3)cc21	none
COCCNC(=O)C[C@@H]1C[C@H]2O[C@H](CNCc3ccccc3C)[C@@H](O)[C@H]2O1	none
CC(C)c1ccc(CC(=O)N2CCCc3ncc(C(=O)Nc4ccn(C)n4)cc32)cc1	none
CC(=O)NC[C@@H]1C=C(C)[C@H](CC(=O)NCc2cccnc2)C[C@H]1C(C)C	none
COC(=O)c1cccc(NC(=S)N[C@@H]2C=C[C@@H](c3c(C)nn(-c4ccccc4[N+](=O)[O-])c3C)C2)c1	none
Cc1ccccc1CC(=O)N1CC(C(=O)NCCc2ccncc2)C2(CCOCC2)C1 (centres undefined)	none
Cn1cc(CN[C@H]2C[C@H]3C(=O)NC[C@@H](CCC(=O)N4CCCCC4)N3C2)c2ccccc21	none
Cc1ccc(-n2c(C3CCN(C(=O)Cc4ccc(F)cc4)CC3)n[nH]c2=O)cc1	none
CC(C)(C)C1CCC2(CC1)NC(=O)N(CC(=O)NC1CCc3ccccc31)C2=O (centres undefined)	none
CC(=O)N1CC2(Cc3ccccc31)CN(C(=O)C(C)(C)C)C2	none
Cc1noc2ccc(-c3cnn(Cc4ccccc4)c3)nc12	none
O=C(NCc1ccc(F)cc1)[C@H]1CN(Cc2ccccc2)C[C@H]1C(=O)O	none
CC1=C[C@@H](CN2CCN(c3ncccn3)CC2)[C@H](C(C)C)C[C@H]1Cc1nnc(-c2cncn2C)o1	none
O=C1c2[nH]nc(-c3ccccc3O)c2C(c2cccc(Cl)c2)N1Cc1cccnc1 (centres undefined)	none
COc1ccc(NC(=O)c2oc3ccc4c(c3c2C)C(=O)CC(C)(C)O4)cc1OC	none
CN(C)S(=O)(=O)N1CCCN(Cc2ccncc2)C(c2ccccc2)CC(=O)NCC1 (centres undefined)	Pf Dd2 inh 10µM
O=C(O)c1ccc(-c2nc3ccncc3[nH]2)cc1	Pf Dd2 inh 1.3µM!
COc1ccccc1CNC(=O)C1CC(=O)N(c2n[nH]c3cccc(F)c23)C1 (centres undefined)	none
COCCCNC(=O)c1ccc2c(c1)N(Cc1ccccc1)C(=O)c1ccccc1S2	none
Cc1cccc(CSc2nc3cccnc3n2Cc2ccc(C(=O)NCc3ccco3)cc2)c1	none
COCc1cc(=O)n(CC(=O)Nc2cccc(C(F)(F)F)c2)c(N2CCOCC2)n1	none
O=C(CSc1ncc(CO)n1Cc1ccccc1)Nc1nc2ccccc2s1	none
COc1ncccc1-c1cnc2[nH]cc(CC(=O)Nc3ccccc3C)c2c1	Pf Dd2 inh 10µM
O=C1NCCCCCN(Cc2cccnc2)[C@H]2CCC[C@@H]12	none
CCOc1cccc(-c2nc(C(=O)Nc3ccc(OC)cc3)cs2)c1	none
CC(C)(C)CN1CC[C@H]2COC(=O)N2c2cc(F)ccc2C1	none
Clc1ccc(-c2cnc3n2C[C@H](CNCc2cccnc2)OC3)cc1	none
CCOc1ccc(C(=O)Nc2ccc(NC(=O)c3ccccc3)cc2)cc1Br	none
COc1ccc(C)cc1NC(=O)N(Cc1ccc2c(c1)OCO2)C1CCN(Cc2ccccc2)CC1	Pf Dd2 inh 8.9µM
COc1cccc(NC(=O)N2CCCC(O)(CNS(C)(=O)=O)CC2)c1 (centres undefined)	none
COc1cc(CNCc2cnn(C)c2C)ccc1OCC(O)CN1CCSCC1 (centres undefined)	none
COc1ccc(CNC(=O)[C@@H]2Cc3nc[nH]c3CN2Cc2ccc(CO)o2)cc1	none
CN1CC(=O)N(C2CCCNCC2)Cc2c(NCCc3ccccc3F)ncnc21 (centres undefined)	none
COc1ccc(CCC(=O)N2CCCN(c3cc(-c4ccc(Br)cc4)[nH]n3)CC2)cc1	none
COCc1cc(C[C@@H]2CC[C@H](O)[C@@H](CN(C(=O)Nc3ccccc3)C(=O)Nc3ccccc3)O2)no1	none
CS(=O)(=O)N1CCCN(C(=O)C2CCOCC2)CCNC(=O)CC1c1ccccc1 (centres undefined)	none
COc1ccccc1Nc1ncc2c(n1)CN(C(=O)c1cccc(O)c1)CCN2	none
CNC(C)c1ccc(Oc2ccccc2)cc1 (centres undefined)	Pf Dd2 inh 11.2µM
COc1ccccc1CC(=O)N1CCCN(CCc2ccccc2)c2ccccc21	Pf Dd2 inh 7.94µM
c1cncc(CN2CCC(OC3CCN(Cc4ccncc4)CC3)CC2)c1	none
CCOC(=O)c1c(NC(=O)C2c3ccccc3Oc3ccccc32)sc2c1CCC(CC)C2 (centres undefined)	none
CCNC(=O)c1cccnc1OC1CCN(C(=O)c2cccc(C)c2)C1 (centres undefined)	none
CC1=C[C@@H](CNC(=O)NC(C)C)[C@H](C(C)C)C[C@H]1CC(=O)NCc1ccccn1	none
CCN1CCN(c2ccc(C(=O)NCCCc3ccc(OC)cc3)cn2)CC1	none
O=C(CCCc1ccccc1)N1CCN(c2cc(-c3ccccc3)[nH]n2)CC1	none
CNC(=O)[C@@H]1CN(C(=O)c2occc2C)C[C@H]1COC	none
CC(C)N[C@@H]1CO[C@H](CNC(=O)c2ccncc2)[C@H]1O	none
O=C1[C@H]2CN(Cc3ccc(C(F)(F)F)cc3)C[C@H]2C(=O)N1CCc1ccccc1	none
COc1ccc(-c2noc(-c3cccn3CC(=O)N3CCOc4ccc(C)cc43)n2)cc1F	Pf Dd2 inh 4µM
COc1cc(C2C(C(=O)OCC(C)C)=C(C)N=C3SCCC(=O)N32)ccc1OCc1ccccc1 (centres undefined)	none
COc1ccc(NC(=O)[C@@H]2C[C@H](c3cccc(C(F)(F)F)c3)N(Cc3cnn(C)c3)C2)cc1	none
c1ccc(CNC[C@H]2Cn3c(-c4ccc5c(c4)OCCO5)cnc3CO2)cc1	Pf Dd2 inh 11.2µM
CC1CCC(NC(=O)c2ccc3c(c2)N(Cc2ccccc2F)C(=O)c2ccccc2S3(=O)=O)CC1 (centres undefined)	none
Clc1ccc(-c2noc3ncnc(NC4CCCCC4)c23)cc1	none
COc1ccc(NC(=O)c2c(NCc3cccc(OC)c3)sc3c2CCCC3)cc1	Pf Dd2 inh 10µM
O=C(NC[C@H]1OC[C@@H](NC2CCC2)[C@@H]1O)c1ccccc1	none
